This is a sample that favours compounds with a hit; in the whole collection about 8% have one here.
Pyk2 oligo antag: blocks oligomerization of human Pyk2 in cells | Q14289 | Q293 cells, Pyk2 FERM NanoBiT luminescence; stronger effect = lower value | z-score (the deposit names both 25 µM and 10 µM) | hit rate 0.83% among 99,000 | AID 1347419;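 active = Z-score of -3 or lower, scaled per plate to the spread of control and sample wells; inactive = z-score above -3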;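 also: negative z-score means lost luminescence so less FERM oligomerization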
PostGolgi yeast: growth inhibition of a yeast mutant, post-Golgi transport screen; post-Golgi transport phenotypic cell assay; inhibition, % at 10 µM; hit rate 0.9% among 98,000; AID 739;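 also: yeast cells grown in 1536-well plates; yeast grown about 18 h at 30C before absorbance read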
Cav32 inh: blocks human Cav3.2 T-type calcium channel. O95180. Cav3.2-expressing cells, Fluo-4 calcium fluorescence FDSS; stronger effect = lower value. B-score at 10 µM. hit rate 4% among 100,000. AID 449739;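 active = single-dose well whose peak fluorescence ratio is a statistical outlier from its plate by either plate-standardised score or position-corrected B-score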
PostGolgi ctrl: growth of the yeast control strain, post-Golgi counter-screen; inhibition, % at 10 µM; hit rate 5% among 98,000; AID 738; efflux-deficient yeast background strain, growth absorbance A615, 16 h
Each line names hits and unclear results; the compound was inactive in the other large screens. Rule as the data show it, unless noted: active = inhibition above about 30%; inactive = the rest.

CCC(=O)N1CCc2cc(S(=O)(=O)NCCCN(CC)Cc3ccccc3)ccc21	none
O=C(Nc1ccc(N2CCCCC2)cc1)c1ccc(F)cc1	none
Cn1c(-c2ccc3c(c2)OCO3)cnc1NCc1cccc(Cl)c1	Cav32 inh -4.8
O=S(=O)(Cc1cc(Sc2ccc(Cl)cc2)nc(-c2ccccc2)n1)c1ccccc1	Cav32 inh -4
CCCCCCNC(=O)Cc1nc2nc(C)cc(C)n2n1	none
CCCn1c(SCC(=O)Nc2sc(C)c(C)c2C(=O)OCC)nc2c1c(=O)n(C)c(=O)n2C	none
COc1ccccc1Cn1c(-c2ccccc2OC)nc2ccccc21	Cav32 inh -6.4, PostGolgi ctrl 48
OC(CSc1c(Cl)cccc1Cl)CN1CCN(c2ccc(F)cc2)CC1 (configuration not stated)	PostGolgi ctrl 37
CC(C)NC(=O)CSc1nncn1-c1ccccc1	PostGolgi ctrl 33.3
CCCCN(CCCC)S(=O)(=O)c1ccc(SCC(=O)OCC)c([N+](=O)[O-])c1	Cav32 inh -3.1
C=CCNCCCCOc1ccc(C)cc1[N+](=O)[O-]	none
CCCn1c(SCc2cc(=O)oc3ccc4ccccc4c23)n[nH]c1=O	PostGolgi yeast 30
O=C(CSc1nc2ccccc2[nH]1)Nc1cc(C(F)(F)F)ccc1N1CCOCC1	Cav32 inh -6.9
COC(=O)c1cc(NC2c3ccccc3C(=O)N2c2cccnc2)cc(C(=O)OC)c1 (configuration not stated)	none (no result: Pyk2 oligo antag, PostGolgi ctrl)
Cc1cc(Cl)ccc1OCc1n[nH]c(=S)n1C1CCCCC1	PostGolgi yeast 99.4, PostGolgi ctrl 96.2
O=C(NCCCNCc1ccccc1)c1ccccn1	PostGolgi ctrl 36
CCOC(=O)CSc1nc2c(sc(=S)n2-c2ccccc2OC)c(=O)n1Cc1ccco1	Cav32 inh -5.63
CCCCOCCCNC(=O)CN1C(=O)c2ccccc2C1=O	none
COc1ccc(CNC(=O)c2noc3c2CCCC3)cc1	Cav32 inh -5.4
CCC(C)c1ccc2oc(-c3ccc(NC(=O)Cn4cnc5c(=O)n(C)c(=O)n(C)c54)cc3)nc2c1 (configuration not stated)	PostGolgi ctrl 76
COc1cccc(/C=N/Nc2nc(Nc3ccccc3)nc(-n3nc(C)cc3C)n2)c1O	PostGolgi ctrl 58 (no result: Cav32 inh)
COC(=O)c1ccc(C)c(NS(=O)(=O)c2ccc(OC)cc2)c1	none
CCOC(=O)C(Sc1ncnc2c1sc1nc(N3CCOCC3)c3c(c12)CCCC3)c1ccccc1 (configuration not stated)	none (no result: Pyk2 oligo antag)
CCNc1nc(NC(C)C)nc(OCC)n1	none
CCOC(=O)C(NC(=O)CC)(N1CCc2ccccc2C1)C(F)(F)F (configuration not stated)	none
CCN(CC)C(=S)Sc1c(-c2ccccc2)c2cc(Cl)ccc2[nH]c1=O	PostGolgi ctrl 32.0
CCc1ccc(-c2cc(C(=O)Nn3cnnc3)c3ccccc3n2)cc1	none
N=c1oc2ccc3ccccc3c2cc1-c1nnc2n1CCCCC2	none
CSc1ccc(CNc2ccc(C)c(C)c2)cc1	PostGolgi ctrl 38
COc1ccccc1C(c1nnnn1Cc1ccccc1)N1CCN(C2CCCC2)CC1 (configuration not stated)	none (no result: PostGolgi yeast, PostGolgi ctrl)
CCOc1cc(NC2CS(=O)(=O)CC2O)c(OCC)cc1NC(=O)c1ccccc1 (configuration not stated)	none
Cc1cc(C)n(-c2nc(Nc3ccccc3)nc(-n3nc(C)cc3C)n2)n1	none
O=P(O)(O)CCP(=O)(c1ccccc1)c1ccccc1	none
CCOC(=O)C1CCCN(C(=O)c2cc(Cl)ccc2Cl)C1 (configuration not stated)	none
CCCc1cc(=O)[nH]c(SCc2ccccc2Cl)n1	PostGolgi ctrl 44.5
CC(Cc1cccs1)NC(=O)Nc1ccc(Cl)c(Cl)c1 (configuration not stated)	PostGolgi ctrl 69 (no result: Cav32 inh)
COCCn1nnnc1C(c1ccccc1OC)N1CCN(c2ccccc2F)CC1 (configuration not stated)	none
COc1ccc(/C=N/N2C(=O)CSC2=S)cc1	none
CC1CC(=O)C2=C(C1)Nc1ncnn1C2c1ccccc1 (configuration not stated)	PostGolgi ctrl 48
CN1CCN(C(=O)C(C(=O)c2ccc(F)cc2)n2ccccc2=O)CC1 (configuration not stated)	none
CCN(CC)c1ccc(-c2nc3cnccn3c2NC2CCCC2)cc1	Cav32 inh -6.2, PostGolgi ctrl 35
CN1CCN(C(=O)c2cc(Cl)ccc2Cl)CC1	PostGolgi ctrl 31.3
Cc1c(NC(=O)C2C3C=CC(C3)C2C(=O)O)c(=O)n(-c2ccccc2)n1C (configuration not stated)	none
CCCCOc1ccc(CNC(=O)NS(=O)(=O)c2ccc(OCC)cc2)cc1	Cav32 inh -7.4
